# Bioassay records (PubChem)
# Hits are enriched below; roughly 5.7% of the tested compounds scored in any of these assays.
# DAX1 inh-1 – blocks DAX1 repression of SF-1 activated StAR promoter | 370,000 compounds, 1.1% hits | inhibition, % at 6.8 µM | HEK293T StAR-luciferase reporter, SF-1/DAX-1 repression relief;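 active means inhibition above the mean over all tested compounds plus 3 SD, cut at about 3.6% in these data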;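 further: 0% = DAX-1 cells with DMSO and 100% = cells lacking DAX-1 with DMSO; higher inhibition means more luminescence from relief of DAX-1 repression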
# hgDAF12 agonist – hgDAF-12 agonism, primary luciferase screen | HEK293 GAL4-hgDAF12 UAS-luciferase reporter, agonist luminescence; normalized to butyrate control | activation, % at 6.8 µM | 370,000 compounds, 1.8% hits;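 active means activation above a cutoff set at the mean of all screened compounds plus 3 SD, cut at about 10% in these data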;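 further: 0% = DMSO wells and 100% = sodium butyrate wells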
# DAX1 inh-2 – inhibits human nuclear receptor DAX1. P51843. HEK293 Gal4-DAX1 luciferase reporter, luminescence. inhibition, % at 6.75 µM. 340,000 compounds, 0.99% hits. AID 504766;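 active means inhibition above the mean over all tested compounds plus 3 SD, cut at about 4.2% in these data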;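 further: 0% = DAX1-transfected cells with DMSO and 100% = empty-vector control cells with DMSO; inhibition shows as a rise in luminescence from relieved DAX1 repression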
# ssDAF-12 act – S. stercoralis DAF-12 activation, primary screen | AID 652126 | activation, % at 6.8 µM | 370,000 compounds, 1% hits | HEK293 ssDAF-12/GRIP1 lit1-tk-luc reporter, luminescence; % of 3 µM dafachronic acid response;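 active means activation above the mean over all tested compounds plus 3 SD, cut at about 0.9% in these data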;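 further: 0% = DMSO-only wells and 100% = 3 µM delta7-dafachronic acid wells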
# AHR act – human AHR activation | AHR-responsive luciferase reporter cells, luminescence | 320,000 compounds, 2.5% hits | activation, % at 5 µM | AID 2796 | P35869; in the data active means activation above about 47%;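 further: 0% = vehicle wells and 100% = reference agonist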
# Target sequence (P35869 whole entry, looked up): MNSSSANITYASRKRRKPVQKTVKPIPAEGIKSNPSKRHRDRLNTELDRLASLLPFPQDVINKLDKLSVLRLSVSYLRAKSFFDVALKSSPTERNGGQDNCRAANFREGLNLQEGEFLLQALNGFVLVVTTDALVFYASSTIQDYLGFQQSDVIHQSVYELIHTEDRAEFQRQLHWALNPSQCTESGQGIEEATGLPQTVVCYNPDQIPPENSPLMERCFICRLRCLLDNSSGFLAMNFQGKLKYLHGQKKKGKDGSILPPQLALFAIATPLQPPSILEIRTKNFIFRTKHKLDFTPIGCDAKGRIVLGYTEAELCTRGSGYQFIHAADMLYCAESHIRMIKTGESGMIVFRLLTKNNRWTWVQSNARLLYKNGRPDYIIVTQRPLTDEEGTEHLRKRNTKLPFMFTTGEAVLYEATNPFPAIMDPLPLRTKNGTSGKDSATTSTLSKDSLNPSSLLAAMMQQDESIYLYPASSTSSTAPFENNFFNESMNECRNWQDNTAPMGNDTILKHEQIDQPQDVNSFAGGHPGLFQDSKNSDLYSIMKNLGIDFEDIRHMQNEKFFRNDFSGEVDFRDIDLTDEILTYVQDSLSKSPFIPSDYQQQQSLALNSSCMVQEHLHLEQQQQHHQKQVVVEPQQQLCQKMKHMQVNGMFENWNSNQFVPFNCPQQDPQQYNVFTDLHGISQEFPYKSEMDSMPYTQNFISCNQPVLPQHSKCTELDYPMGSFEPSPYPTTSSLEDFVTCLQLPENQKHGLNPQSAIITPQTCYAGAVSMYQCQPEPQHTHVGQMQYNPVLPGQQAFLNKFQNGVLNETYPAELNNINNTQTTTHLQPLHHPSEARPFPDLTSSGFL
# hcDAF-12 act – activates DAF-12 receptor from parasite H. contortus | HEK293 hcDAF-12 lit1-tk-luc reporter, luminescence; 0% DMSO, 100% Δ7-dafachronic acid | activation, % at 6.8 µM | 370,000 compounds, 1.4% hits | AID 652067;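 active means activation above the mean of all tested compounds plus 3 SD, cut at about 5.5% in these data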;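 further: 100% = response to 3 µM Δ7-dafachronic acid high control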
# The depositor's hits bear a star; x = not tested or not shown; ! = not active in a repeat.
SMILES,DAX1 inh-1,hgDAF12 agonist,DAX1 inh-2,ssDAF-12 act,AHR act,hcDAF-12 act
COc1ccc(OC)c(S(=O)(=O)Nc2ccc(-c3ccc4nnc(C)n4n3)cc2)c1,2,1,3,-1,2,4
COc1ccc(-c2nnc(SCC(=O)Nc3cc(C)on3)n2N)cc1OC,0,0,0,0,2,-2
CC(=O)Nc1nc2ccc(NC(=O)c3ccco3)cc2s1,1,4,0,-1,16,1
CC1CCN(CCCOc2ccc(OCc3ccccc3)cc2)CC1,0,1,-1,-1,13,-1
Cc1ccc2nc(-c3ccccc3)cn2c1,-1,-7,-6,-2,-9,-2
O=c1[nH]ncc(N/N=C\c2cccnc2)c1Cl,0,0,5.2*,-1,12,0
O=C1c2ccccc2CC1Sc1nnc(-c2ccncc2)o1 (stereo not drawn),0,2,1,1,63*,3
CC(C(=O)NCC1CCCO1)c1ccc([N+](=O)[O-])cc1 (stereo not drawn),0,-3,5.0*,-2,2,0
Cc1ccc(C(C)(C)NC(=O)C2CCC(=O)N(CCCN3CCOCC3)C2)cc1 (stereo not drawn),0,0,0,-1,0,1
CCC(C)(NC(=O)c1ccccn1)C(=O)NC1CCCC1 (stereo not drawn),1,-1,0,-1,-1,-1
CN1C(=O)c2ccc(Oc3ccccc3)cc2C1=O,0,0,1,-1,-2,0
Cc1ccc(NC(=O)C2C3CCC(O3)C2C(=O)O)c(Br)c1 (stereo not drawn),0,-2,-2,-1,-1,-2
CC(C)NC(=O)CC(=O)N/N=C/c1ccc(Br)cc1,0,-1,-1,-1,53*,1
Nc1ccc(-c2cnc(N)c(C(=O)c3cccnc3)n2)cn1,x,x,0,x,x,x
O=C(c1ccc2ccccc2c1)c1cccc(F)c1C(=O)O,-1,-2,2,-1,x,0
COc1ccc(OCC(=O)N/N=C(\CCC(=O)O)c2cccs2)cc1,1,1,-1,-1,9,-1
COCC(=O)Nc1nc(-c2ccccc2)ns1,1,4,1,0,47*,2
COc1ccc(-c2n[nH]c(=S)n2/N=C/c2cccn2C)cc1,0,0,1,-1,70*,-1
O=C(CCN1CCCCC1)c1ccccc1,1,2,-1,-2,0,4
O=C(CSc1ccc(-c2cccnc2)nn1)N1CCCc2ccccc21,0,0,x,-1,48*,1
O=C(Nc1ncc([N+](=O)[O-])s1)c1cccs1,4.3*!,9,-1,0,12,4
COc1ccc(-c2nc(Cn3c(SCc4ccc(C)cc4)nc4ccncc43)c(C)o2)cc1OC,1,12*,0,-1,13,3
O=C(Nc1ccccc1)c1cnc2n(c1=O)CCS2,2,10,0,0,54*,6.1*
Cc1ccc(C(C)C)c(OCC(=O)NNC(=O)CC2OC(=O)c3ccccc32)c1 (stereo not drawn),-1,2,4.2*,0,16,-1
O=C1NC(c2ccccc2)(c2ccccc2)C(=O)N1CNc1ccccn1,1,-1,x,-1,x,-1
Cc1nc2cc(-c3sccc3-n3cccc3)nn2c(C)c1C,-1,4,0,-1,69*,1
NS(=O)(=O)c1ccc(CCNC(=O)c2cc([N+](=O)[O-])ccc2N2CCOCC2)cc1,-1,-2,0,-1,0,0
O=C(Nc1ccc2c(c1)OCCO2)c1ccc(Br)o1,2,12*,1,0,21,4
CCc1sc(C(=O)Nc2ccc3nc(C)sc3c2)cc1C,4,6,0,-1,-1,3
C[C@@H]1CN([C@H](C)CO)C(=O)c2cc(Br)cnc2O[C@H]1CN(C)C(=O)Nc1ccccc1F,-1,0,0,-1,x,-1
